# PAX8 reporter: PAX8 transcriptional activity inhibition; RMG-I TPO-luciferase reporter, SteadyGlo, 24 h; inhibition, % at 12.6 µM; 360,000 tested, 1.2% active; AID 652154;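 active means mean replicate inhibition at least 60% with every replicate also reaching 60%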;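 further: luciferase light reporting Pax8 driven TPO promoter activity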
# rRNA inh HTS: inhibitors of bacterial rRNA selective over humanized ribosomes. GFP signal change (wild-type ribosome), % (concentration not given with the values). E. coli WT GFP vs humanized-ribosome RFP mutants, fluorescence, 24 h; active compounds read low; DMSO median 0, no signal -100. 350,000 tested, 1.6% active;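 active means significant combined selectivity score with lowered wild-type GFP, culture density cut under 30%, mutant RFP and density less affected; inactive means any of these conditions unmet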
# PGC1a acetyl inh: PGC1a acetylation modulation, inhibitor mode. U2OS PGC1a acetylation, AlphaScreen anti-acetyl-lysine; with virally co-expressed GCN5 acetyltransferase. inhibition, % at 15.6 µM. 350,000 tested, 0.17% active. AID 651687;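 active means every replicate shows inhibition of at least 40%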
# SIRT5 block: blocks human SIRT5 desuccinylation of peptide; Q9NXA8; 330,000 tested, 1.1% active; Purified SirT5, succinyl-peptide AMC, trypsin-coupled fluorescence; inhibition, % at 15 µM; in the data active means inhibition above about 15%
# Target sequence (Q9NXA8 whole entry, looked up): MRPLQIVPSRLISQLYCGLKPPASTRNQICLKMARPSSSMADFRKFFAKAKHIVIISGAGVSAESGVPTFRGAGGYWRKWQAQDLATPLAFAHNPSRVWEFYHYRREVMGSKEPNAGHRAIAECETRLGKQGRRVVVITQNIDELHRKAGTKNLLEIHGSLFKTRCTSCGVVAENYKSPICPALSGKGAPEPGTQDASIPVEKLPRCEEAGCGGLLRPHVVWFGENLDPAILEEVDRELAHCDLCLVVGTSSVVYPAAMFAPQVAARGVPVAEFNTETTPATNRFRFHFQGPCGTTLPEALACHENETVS
# EWS-Fli block: inhibitors of EWS/Fli oncoprotein transcriptional activity; A673 NR0B1-luciferase reporter, viability-normalised; AID 651661; inhibition, % at 12.6 µM; 350,000 tested, 0.67% active;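 active means mean inhibition of at least 50% after viability correction, with every replicate also passing that limit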;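 further: firefly luciferase signal divided by Alamar Blue viability fluorescence both relative to DMSO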
# LGR2 inh: blocks bursicon-induced cAMP signaling via Drosophila LGR2; inhibition, % at 9.99 µM; 380,000 tested, 0.35% active; HEK293 LGR2, CRE-luciferase, bursicon-stimulated, 4 h; AID 720647;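 active means drop in luminescence signal, shown as inhibition above about 50% in the replicate tests, limit read from the data, passing the limit was not always enough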;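 further: agonist challenge used bursicon conditioned medium at about half maximal strength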
# Numbers stand for hits; n = inactive; x = not tested or not shown. In the library only some 3.4% were active in any assay of this set; here they are far more common.
SMILES,PAX8 reporter,rRNA inh HTS,PGC1a acetyl inh,SIRT5 block,EWS-Fli block,LGR2 inh
CC1C/C(=N\NC(=O)c2ccc(NS(=O)(=O)c3ccc(Br)cc3)cc2)CC(C)(C)C1 (stereo not drawn),86.2,n,x,n,n,x
CO[C@@H]1CN(C)C(=O)c2ccc(NS(=O)(=O)c3ccc(-c4ccccc4)cc3)cc2OC[C@@H](C)NC[C@@H]1C,n,n,n,n,x,n
CCOC(=O)CSc1nc(C)c2cc(OC)ccc2n1,x,x,n,x,x,n
Cc1noc(NS(=O)(=O)c2ccc(N/C=C\C(=O)c3cccc4ccccc34)cc2)c1C,n,-21,n,n,n,n
C=CCOc1cccc(C(=O)N2CCCC(Nc3ccc(F)cc3)C2)c1 (stereo not drawn),n,-25.8,n,n,x,n
O=C(C1CCC1)N1CCCCN2[C@H](CO)[C@@H](c3ccc(C#CC4CCCC4)cc3)[C@H]2C1,n,x,n,n,n,x
O=C(CNC(=O)c1cccc(F)c1)OCC(=O)N1CCCCC1,n,x,x,x,x,n
CCNC(=O)C[C@H]1CC[C@@H]2[C@H](COC[C@H](O)CN2Cc2ccc(Cl)c(Cl)c2)O1,n,n,n,n,n,n
COc1ccccc1CNC(=O)C[C@H]1C=C[C@H](NC(C)=O)[C@@H](CO)O1,n,n,n,n,n,n
C=C(C)n1c(=O)n(Cc2ccccc2C)c2ccccc21,n,-30.8,n,n,n,n
Cc1ccc(S(=O)(=O)Nc2ccc3c(c2)CC(=O)N([C@@H](C)CO)C[C@@H](C)[C@H](CN(C)Cc2ccc(C(=O)O)cc2)O3)cc1,n,n,n,n,n,n
Cc1ccc(-c2cc(NC=O)c3ncc(-c4cnn(C)c4)n3c2)cc1,n,n,n,n,56,n
CCN1C(=O)C(CC(=O)Nc2ccc(OC)cc2)N(Cc2cccs2)C1=S (stereo not drawn),x,-31,n,n,n,n
Cc1ccc(-c2ccc([C@H]3[C@H](CO)N4CCCCN(S(=O)(=O)c5cccc(C)c5)C[C@@H]34)cc2)cc1,87,x,n,n,n,x
CCCC#Cc1ccc2c(c1)[C@@H]1[C@@H](CCN1S(=O)(=O)c1cccc(F)c1)[C@@H](CO)N2C,67,n,n,n,n,n
COc1ccc(-c2cc3c(nn2)-c2ccccc2C3=O)cc1,n,n,n,n,n,94
CO[C@@H]1CN(C)C(=O)c2cc(NC(=O)NC(C)C)ccc2OC[C@@H](C)N(CCC(F)(F)F)C[C@H]1C,n,n,n,x,n,n
Cc1ccccc1S(=O)(=O)N(C)C[C@H]1OCc2ccccc2-c2c(n(C)c3ccccc23)C(=O)N([C@@H](C)CO)C[C@@H]1C,x,n,n,22.4,n,n
Cc1ccc(S(=O)(=O)Nc2ccc3c(c2)C(=O)N([C@@H](C)CO)C[C@H](C)[C@@H](CN(C)S(=O)(=O)c2ccc(F)cc2)OCCCC[C@H](C)O3)cc1,n,n,n,n,n,n
O=c1[nH]nc(-c2ccc(F)cc2)cc1Cc1cccs1,n,-20,x,n,n,n
CCN(C(=O)COC(=O)c1cc(-c2ccccc2)nn1-c1ccccc1)C1CCS(=O)(=O)C1 (stereo not drawn),n,-31,n,n,n,n
CCN(CC)CCN(C(=O)C1CCCCC1)c1nc2cc3c(cc2s1)OCO3,n,-18,n,n,n,n
COc1ccc2c3c([nH]c2c1)[C@@H](CO)N(C(=O)Nc1ccc(F)cc1)CC31CN(Cc2ccccc2OC)C1,x,n,n,x,n,n
Cc1noc(C)c1S(=O)(=O)Nc1ccccc1Oc1ccccc1,n,-22,x,n,n,n
CCC(=O)N(C)C[C@H]1Oc2cc(-c3ccc(OC)cc3)ccc2S(=O)(=O)N([C@@H](C)CO)C[C@H]1C,n,n,n,n,n,n
SMILES,PAX8 reporter,rRNA inh HTS,PGC1a acetyl inh,SIRT5 block,EWS-Fli block,LGR2 inh
O=C(Nc1ccc(OC(F)F)c(Cl)c1)Nc1ccc2c(c1)OCO2,n,x,n,x,x,x
CCOC(=O)C1=NNC(C(=O)c2ccc(C)cc2)C1c1ccc(C)cc1 (stereo not drawn),n,x,n,x,x,n
COc1ccc(C2CN=NC23CCCc2ccccc2C3=O)cc1 (stereo not drawn),x,x,n,x,x,x
C[C@@H]1CN([C@@H](C)CO)S(=O)(=O)c2ccc(C#Cc3ccc(F)cc3)cc2O[C@H]1CN(C)C(=O)CN(C)C,x,n,n,n,59,n
COc1ccc(-c2nnn(CC(=O)N3CCN(c4ccccc4OC)CC3)n2)cc1,x,x,n,x,x,x
O=C(Cc1ccc(F)cc1)OCC(=O)N1CCN(S(=O)(=O)c2ccc(Cl)cc2)CC1,101.3,n,x,19.3,n,n
O=C(Nc1nc2ccccc2[nH]1)c1ccc(OC(F)F)cc1,n,n,x,n,n,n
CCCCc1c(O)nc(SCC(=O)c2ccccc2)n(-c2ccccc2C)c1=O,n,-32,n,n,n,n
CCN(CC)S(=O)(=O)c1ccc(C(=O)N(c2ccccc2)C2C=CS(=O)(=O)C2)cc1 (stereo not drawn),n,n,46,n,n,n
C[C@@H]1CN([C@@H](C)CO)C(=O)Cc2cc(NS(=O)(=O)c3ccc(Cl)cc3)ccc2O[C@@H]1CN(C)Cc1ccc(C(=O)O)cc1,x,n,n,n,n,n
C[C@H]1CN(C)C(=O)c2cc(NS(C)(=O)=O)ccc2O[C@H]1CN(C)S(C)(=O)=O,x,n,x,x,x,x
O=C(Nc1cc([N+](=O)[O-])ccc1N1CCCC1)c1ccccc1,n,-26,n,n,n,n
COCC(=O)N[C@@H]1CC[C@H](CC(=O)N2CCCCC2)O[C@@H]1CO,n,n,n,n,n,n
C/C(=N\NC(=O)c1cc(C)[nH]n1)c1ccc(-c2ccccc2)cc1,n,n,79,n,n,n
COc1ccc(CCN2C(=O)c3ccccc3C2c2nnnn2-c2ccc3c(c2)OCCO3)cc1OC (stereo not drawn),n,n,x,n,n,n
O=C(NCCc1ccc(Cl)cc1Cl)c1ccc2nc[nH]c2c1,n,n,n,n,n,n
CCOC(=O)c1ccc(NC(=O)c2nc[nH]c2C(=O)NCCNC(=O)c2[nH]cnc2C(=O)Nc2ccc(C(=O)OCC)cc2)cc1,n,n,n,n,60,n
O=C(Nc1cccc(F)c1)N1CCCCN2[C@H](C1)[C@@H](c1ccc(-c3ccncc3)cc1)[C@@H]2CO,n,n,n,n,n,n
CC1(C)CC(=O)C2=C(C1)N1C(=C(C#N)C2c2ccc(Cl)cc2)N=C(N)c2ccccc21 (stereo not drawn),67,n,n,x,n,n
S=C(c1cn(Cc2ccccc2)c2ccccc12)N1CCOCC1,n,-29,n,n,n,n

# Assay outcomes: PubChem BioAssay, Broad Institute
